# Results filed as inconclusive are left out. Active and inactive are the calls of the source. Unless noted, calls come from the whole dose curve; as a rule, active = well fitted curve in the direction sought with a large enough effect; inconclusive = small, poorly fitted or top-dose-only effect, or another doubt; inactive = no such curve, though single readings can be large; an effect the other way counts as inactive or inconclusive.
# How the values were obtained:
# [1] = target: Tyrosyl-DNA phosphodiesterase 1 (Homo sapiens) (UniProt Q9NUW8); experiment: Confirmation Assay for Inhibitors of Tyrosyl-DNA Phosphodiesterase (TDP1) (AID 489007); settings: recombinant human TDP1 enzymatic activity, dose-response; note: potency is the fitted concentration of half-maximal effect; nearly all actives have a fitted effect of over 40% in size
# Method in brief: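 Confirmation of primary-screen follow-ups in a qHTS format. Substrate cleavage by Tdp1 (1 nM) of a 3'-phosphotyrosine-FITC, 5'-biotin oligo (15 nM) was monitored as decreased AlphaScreen signal after a 5 min room-temperature reaction.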
# Furin (Homo sapiens) = Furin (Homo sapiens) (UniProt P09958); experiment: Furin counterscreen qHTS for Zika virus inhibitors (AID 1347149);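 note: purified recombinant full-length human furin enzyme at 5 nM; fluorescence gain from furin cutting a BOC-RVRR-AMC peptide substrate over 15 min; top concentration of the series differs between compounds; plate controls were no-inhibitor control for no effect and no-enzyme control for full effect; nearly all actives have a fitted effect of over 70% in size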
# Sequence of Furin (Homo sapiens) (P09958 whole entry, looked up): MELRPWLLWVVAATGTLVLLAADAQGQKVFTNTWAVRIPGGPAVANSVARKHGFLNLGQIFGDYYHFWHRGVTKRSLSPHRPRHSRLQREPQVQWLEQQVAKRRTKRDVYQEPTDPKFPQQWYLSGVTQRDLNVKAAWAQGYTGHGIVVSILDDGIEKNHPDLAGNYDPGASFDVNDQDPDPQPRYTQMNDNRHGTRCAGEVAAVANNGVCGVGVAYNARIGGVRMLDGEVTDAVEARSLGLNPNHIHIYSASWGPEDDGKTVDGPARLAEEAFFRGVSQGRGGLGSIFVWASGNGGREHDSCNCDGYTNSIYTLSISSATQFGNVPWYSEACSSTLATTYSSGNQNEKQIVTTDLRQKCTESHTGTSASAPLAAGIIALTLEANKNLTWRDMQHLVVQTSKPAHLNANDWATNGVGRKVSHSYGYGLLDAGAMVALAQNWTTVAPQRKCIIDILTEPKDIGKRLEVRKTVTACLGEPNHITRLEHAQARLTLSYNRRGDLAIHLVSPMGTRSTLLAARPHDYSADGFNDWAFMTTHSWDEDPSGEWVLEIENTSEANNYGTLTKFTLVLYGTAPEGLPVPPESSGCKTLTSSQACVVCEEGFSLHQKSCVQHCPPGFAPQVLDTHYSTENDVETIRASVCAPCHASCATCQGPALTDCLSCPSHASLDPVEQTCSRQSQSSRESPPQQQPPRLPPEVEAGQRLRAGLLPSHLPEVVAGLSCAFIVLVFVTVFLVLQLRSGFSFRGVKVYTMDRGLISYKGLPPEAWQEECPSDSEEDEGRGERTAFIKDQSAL
# Method in brief: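 Fluorogenic cleavage of BOC-RVRR-AMC (2 microM final, Km ~15 µM) was monitored (ex 340, em 450 nm) at 37C after 15 min RT preincubation of 5 nM furin with compounds in HEPES pH 7.0 buffer with CaCl2 and Triton X-100. Percent inhibition was fitted to a 4-parameter Hill curve.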
# [2] = Confirmatory screen GU Rhodamine qHTS for Zika virus inhibitors qHTS (AID 1347157); note: potency is the fitted concentration of half-maximal effect; nearly all actives have a fitted effect of over 70% in size
# Method in brief: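 Compounds, tested up to 114 microM, were incubated for 15 minutes with 25 nM unlinked NS2B-NS3 protease at pH 8.0. Cleavage of 1.5 microM Rhodamine110 substrate was then followed by fluorescence for 15 minutes.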
# [3] = ZIKV-mCherry secondary qHTS for Zika virus inhibitors (AID 1347158); note: top concentration of the series differs between compounds
# Method in brief: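 After overnight seeding at 37 °C, Vero cells receive compound and then ZIKV-mCherry (MOI 1). Following 48-72 h infection, cells are fixed, counterstained with Hoechst, and imaged; percent infected cells is derived from an mCherry intensity cut-off of 450 RFU.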
# [4] = tested on: Zika virus NS2B-NS3 protease (linked); experiment: 384 well plate NINDS AMC confirmatory qHTS for Zika virus inhibitors (AID 1347163); note: potency is the fitted concentration of half-maximal effect; nearly all actives have a fitted effect of over 50% in size
# Method in brief: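 Linked protease 5/30/60 nM final; cpds up to 1 mM final, ~15 min preinc. Substrate Ac-VKTGKR-AMC 30 microM final. RT, dark, 25 min; FI ex 355/em 460; normalized to no-enzyme/no-inhibitor ctrls.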
# [5] = Tertiary RLuc qRT-PCR qHTS assay for Zika virus inhibitors (AID 1347169); note: top concentration of the series differs between compounds; % is set by controls: 0 for no effect and ±100 for the full control effect; nearly all actives have a fitted effect of over 55% in size
# Method in brief: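 Vero cells (1,000 per well) plated overnight at 37 degrees C, treated with compound in DMSO, then infected with recombinant ZIKV-RLuc (Cambodian) at MOI 1-2 for 48-72 hrs. Live-cell Renilla luciferase substrate added; luminescence read after 1-1.5 hrs.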
# [6] = target: N-terminal Xaa-Pro-Lys N-methyltransferase 1 (Homo sapiens) (UniProt Q9BV86); experiment: Confirmatory qHTS for Inhibitors of N-terminal methyltransferase 1 (NTMT1): MTaseGlo Assay (AID 1645874);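 note: luminescence from SAH made as NTMT1 methylates SPKRIA peptide using SAM; series mostly up to about 100 µM; 0% = DMSO control and -100% = no-enzyme control; nearly all actives have a fitted effect of over 65% in size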
# Sequence of N-terminal Xaa-Pro-Lys N-methyltransferase 1 (Homo sapiens) (Q9BV86 whole entry, looked up): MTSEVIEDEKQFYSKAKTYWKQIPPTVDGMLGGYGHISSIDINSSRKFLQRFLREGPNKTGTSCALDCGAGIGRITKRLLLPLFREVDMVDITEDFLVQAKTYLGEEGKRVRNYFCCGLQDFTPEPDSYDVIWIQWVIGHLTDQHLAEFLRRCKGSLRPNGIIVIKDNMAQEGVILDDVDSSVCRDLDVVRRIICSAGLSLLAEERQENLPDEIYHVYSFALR
# Method in brief: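 Luminescent MTase-Glo read-out of SAH. 125 nM NTMT1, 100 uM SAM, 1 uM SPKRIA substrate, 30 min RT reaction after 15 min compound preincubation. Normalized to no-enzyme and DMSO controls; Hill fit.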
# [7] = target: Rap guanine nucleotide exchange factor 4 (Homo sapiens) (UniProt Q8WZA2); experiment: Confirmatory qHTS for agonist of cAMP-regulated guanine nucleotide exchange factor 4 (EPAC2) (AID 1645884);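 note: nucleotide exchange releases bodipy-GDP from Rap1 and this lowers its fluorescence; % is set by controls: 0 for no effect and ±100 for the full control effect; nearly all actives have a fitted effect of over 65% in size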
# Sequence of Rap guanine nucleotide exchange factor 4 (Homo sapiens) (Q8WZA2 whole entry, looked up): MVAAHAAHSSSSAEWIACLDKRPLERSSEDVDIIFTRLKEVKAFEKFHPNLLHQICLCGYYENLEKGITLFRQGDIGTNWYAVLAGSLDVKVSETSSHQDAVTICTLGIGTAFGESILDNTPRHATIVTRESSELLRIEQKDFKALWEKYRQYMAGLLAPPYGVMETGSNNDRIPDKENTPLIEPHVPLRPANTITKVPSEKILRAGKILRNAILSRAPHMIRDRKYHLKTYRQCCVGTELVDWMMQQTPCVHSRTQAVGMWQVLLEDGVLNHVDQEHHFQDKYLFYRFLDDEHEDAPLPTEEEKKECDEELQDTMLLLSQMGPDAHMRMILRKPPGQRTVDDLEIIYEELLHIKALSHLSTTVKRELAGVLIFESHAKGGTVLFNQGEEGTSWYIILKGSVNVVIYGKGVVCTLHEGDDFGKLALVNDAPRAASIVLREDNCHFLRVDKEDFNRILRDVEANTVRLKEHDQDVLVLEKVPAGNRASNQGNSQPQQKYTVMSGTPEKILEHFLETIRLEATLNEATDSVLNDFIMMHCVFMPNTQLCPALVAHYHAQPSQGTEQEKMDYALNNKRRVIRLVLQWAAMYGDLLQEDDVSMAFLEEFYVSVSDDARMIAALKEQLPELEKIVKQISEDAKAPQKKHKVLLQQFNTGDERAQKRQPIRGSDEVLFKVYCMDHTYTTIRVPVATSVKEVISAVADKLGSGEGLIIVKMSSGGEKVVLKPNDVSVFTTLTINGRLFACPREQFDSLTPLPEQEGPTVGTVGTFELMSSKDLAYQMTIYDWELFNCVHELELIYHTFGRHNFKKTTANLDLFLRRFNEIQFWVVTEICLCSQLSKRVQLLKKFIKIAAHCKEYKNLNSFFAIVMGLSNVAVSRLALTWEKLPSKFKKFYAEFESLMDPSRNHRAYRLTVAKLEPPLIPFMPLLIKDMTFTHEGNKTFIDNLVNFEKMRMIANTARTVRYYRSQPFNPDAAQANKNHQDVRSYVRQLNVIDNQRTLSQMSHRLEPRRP
# [8] = target: Rap guanine nucleotide exchange factor 4 (Homo sapiens) (UniProt Q8WZA2); experiment: Confirmatory qHTS for antagonist of cAMP-regulated guanine nucleotide exchange factor 4 (EPAC2) (AID 1645885); note: % is set by controls: 0 for no effect and ±100 for the full control effect; nearly all actives have a fitted effect of over 25% in size
# [9] = target: Rap guanine nucleotide exchange factor 3 (Homo sapiens) (UniProt O95398); experiment: Counterscreen qHTS for antagonist of cAMP-regulated guanine nucleotide exchange factor 3 (EPAC1) (AID 1645888);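 note: fluorescence loss as bound BODIPY-GDP is released from Rap1B; % of control where 0% means no effect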
# Sequence of Rap guanine nucleotide exchange factor 3 (Homo sapiens) (O95398 whole entry, looked up): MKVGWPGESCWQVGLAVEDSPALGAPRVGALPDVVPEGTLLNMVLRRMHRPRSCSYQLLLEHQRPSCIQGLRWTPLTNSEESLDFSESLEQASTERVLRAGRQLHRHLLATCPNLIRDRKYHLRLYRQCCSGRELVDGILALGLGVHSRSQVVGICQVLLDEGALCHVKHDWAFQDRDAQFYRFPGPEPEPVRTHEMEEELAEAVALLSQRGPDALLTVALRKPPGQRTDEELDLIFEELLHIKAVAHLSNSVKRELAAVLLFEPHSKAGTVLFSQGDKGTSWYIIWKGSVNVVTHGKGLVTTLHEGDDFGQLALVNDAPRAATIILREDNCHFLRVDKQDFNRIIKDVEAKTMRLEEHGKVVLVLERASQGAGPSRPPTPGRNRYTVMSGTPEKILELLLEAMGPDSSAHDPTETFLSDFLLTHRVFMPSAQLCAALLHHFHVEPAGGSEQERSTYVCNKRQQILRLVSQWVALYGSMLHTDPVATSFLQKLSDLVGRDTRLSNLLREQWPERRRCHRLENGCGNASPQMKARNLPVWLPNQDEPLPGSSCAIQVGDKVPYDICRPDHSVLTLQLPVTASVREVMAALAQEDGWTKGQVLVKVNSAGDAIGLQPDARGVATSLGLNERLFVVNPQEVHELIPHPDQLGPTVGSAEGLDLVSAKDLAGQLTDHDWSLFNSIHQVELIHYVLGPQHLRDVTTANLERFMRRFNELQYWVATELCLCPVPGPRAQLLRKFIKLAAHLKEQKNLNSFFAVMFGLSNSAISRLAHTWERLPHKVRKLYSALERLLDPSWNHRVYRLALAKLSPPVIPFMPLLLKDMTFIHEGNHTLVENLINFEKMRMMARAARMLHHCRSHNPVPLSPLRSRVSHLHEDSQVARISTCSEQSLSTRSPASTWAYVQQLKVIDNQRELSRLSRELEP
# Method in brief: (§1)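 Rap1B–BODIPY-GDP (250 nM) with 50 uM GDP; compounds pin-transferred to 9.74 nM–152 uM final (activator) or from 7.32 nM upwards (inhibitor). Fluorescence Ex/Em 480/540 nm read at 5 and 30 min, then after adding cAMP or buffer, at room temperature.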
# [10] = target: Rap guanine nucleotide exchange factor 3 (Homo sapiens) (UniProt O95398); experiment: Counterscreen qHTS for agonist of cAMP-regulated guanine nucleotide exchange factor 3 (EPAC1) (AID 1645889); note: potency is the fitted concentration of half-maximal effect; nearly all actives have a fitted effect of over 40% in size
# Method in brief: as §1
# [11] = target: Estrogen receptor (Homo sapiens) (UniProt P03372); experiment: qHTS assay for small molecule antagonists of estrogen receptor alpha signaling (AID 588513; active = well fitted curve in the direction sought with a large enough effect in the signal ratio, with a control signal flat, not every such curve was filed as active; the % refers to the signal ratio; note: % is set by controls: 0 for no effect and ±100 for the full control effect)
# Sequence of Estrogen receptor (Homo sapiens) (P03372 whole entry, looked up): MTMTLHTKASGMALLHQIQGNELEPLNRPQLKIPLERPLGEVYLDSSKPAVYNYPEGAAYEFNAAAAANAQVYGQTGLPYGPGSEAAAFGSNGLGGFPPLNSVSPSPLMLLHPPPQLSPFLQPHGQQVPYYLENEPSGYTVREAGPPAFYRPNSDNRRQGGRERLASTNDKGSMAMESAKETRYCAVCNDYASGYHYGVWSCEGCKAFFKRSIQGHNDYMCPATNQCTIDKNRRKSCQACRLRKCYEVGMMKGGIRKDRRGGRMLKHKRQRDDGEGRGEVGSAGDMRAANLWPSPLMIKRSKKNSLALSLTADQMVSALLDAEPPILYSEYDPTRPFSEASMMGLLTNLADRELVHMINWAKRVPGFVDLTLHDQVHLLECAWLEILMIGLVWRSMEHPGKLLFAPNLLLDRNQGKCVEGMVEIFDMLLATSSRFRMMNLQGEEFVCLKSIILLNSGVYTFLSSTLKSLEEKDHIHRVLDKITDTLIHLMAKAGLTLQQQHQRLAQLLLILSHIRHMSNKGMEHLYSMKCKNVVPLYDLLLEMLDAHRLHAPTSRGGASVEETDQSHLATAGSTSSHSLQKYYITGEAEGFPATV
# Method in brief: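 ER-alpha-UAS-bla GripTite HEK 293 cells in medium with 2% charcoal/dextran-treated FBS were preincubated 4 h at 37 C, dosed with compound (1:2 titration), stimulated with 0.5nM 17-beta-estradiol for 18 h, then read by CCF4 beta-lactamase fluorescence.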
# [12] = target: Estrogen receptor (Homo sapiens) (UniProt P03372); experiment: qHTS assay for small molecule agonists of estrogen receptor alpha signaling (AID 588514; calls by dose curve;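 note: 0% = vehicle only and 100% = reference agonist; nearly all actives have a fitted effect of over 70% in size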)
# Method in brief: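 Reporter-gene assay. […] controls beta-lactamase in HEK 293 GripTite cells; after 18 hrs with compound, CCF4 substrate is added for 2 hrs and fluorescence is read.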
# [13] = target: Bile acid receptor (Homo sapiens) (UniProt Q96RI1); experiment: qHTS assay for small molecule antagonists of farnesoid X receptor signaling (AID 588526; calls by dose curve; note: % is set by controls: 0 for no effect and ±100 for the full control effect)
# Method in brief: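 Antagonist mode: titrated compounds tested against chenodeoxycholic acid stimulation (normalized to 50 uM CDCA and DMSO) in GeneBLAzer HEK293T cells for 16 h. Beta-lactamase read by CCF4 fluorescence; IC50 from Hill fits.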
# [14] = qHTS assay for small molecule antagonists of peroxisome proliferator-activated receptor delta signaling (AID 588535; active = well fitted inhibition curve with a large enough effect in the signal ratio, with a control signal flat, not every such curve was filed as active; the % refers to the signal ratio;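 for max response: cells co-treated with a PPAR-delta agonist as stimulator during compound exposure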); settings: HEK293T PPARd-UAS-bla, beta-lactamase FRET ratio, 18 h; 460 nm channel
# Method in brief: (§2)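 Cells were seeded at 4000 per well in assay medium containing 2% charcoal/dextran FBS and held 5 hrs at 37 C. Compounds were then added for 18 hrs. CCF4 substrate was applied for 2 hrs at room temperature before fluorescence reading.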
# [15] = target: Peroxisome proliferator-activated receptor delta (Homo sapiens) (UniProt Q03181); experiment: as above
# Method in brief: as §2
# [16] = target: Vitamin D3 receptor (Homo sapiens) (UniProt P11473); experiment: qHTS assay for small molecule antagonists of vitamin D receptor signaling (AID 588541; calls by dose curve;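 note: receptor activated by calcitriol during compound treatment; series mostly up to about 77 µM; % is set by controls: 0 for no effect and ±100 for the full control effect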)
# Sequence of Vitamin D3 receptor (Homo sapiens) (P11473 whole entry, looked up): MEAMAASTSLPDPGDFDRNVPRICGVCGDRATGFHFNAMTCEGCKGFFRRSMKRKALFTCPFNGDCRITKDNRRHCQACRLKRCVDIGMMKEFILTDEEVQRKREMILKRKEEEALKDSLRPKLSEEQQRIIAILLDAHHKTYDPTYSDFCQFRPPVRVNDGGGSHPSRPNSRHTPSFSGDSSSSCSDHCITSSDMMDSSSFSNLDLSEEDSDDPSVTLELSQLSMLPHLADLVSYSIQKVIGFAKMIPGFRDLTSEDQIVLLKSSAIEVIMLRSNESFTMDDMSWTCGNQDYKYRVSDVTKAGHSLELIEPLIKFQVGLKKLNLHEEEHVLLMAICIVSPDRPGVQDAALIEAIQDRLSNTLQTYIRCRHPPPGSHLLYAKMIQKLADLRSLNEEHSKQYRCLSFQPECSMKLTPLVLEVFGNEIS
# Method in brief: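 VDR-UAS-bla HEK293T cells in 2% charcoal-stripped FBS were stimulated with 1-alpha,25-dihydroxyvitamin D3 (3 nM final) plus compound for 16 h at 37 C. The beta-lactamase CCF4 readout was normalized to 50 nM agonist and DMSO, and Hill fits gave IC50.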
# [17] = target: Vitamin D3 receptor (Homo sapiens) (UniProt P11473); experiment: qHTS assay for small molecule agonists of vitamin D receptor signaling (AID 588543; calls by dose curve;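 note: 0% = DMSO basal and 100% = reference agonist control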)
# Method in brief: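 GeneBLAzer VDR-UAS-bla HEK293T cells in 2% charcoal-stripped FBS medium were dosed with compound titrations for 16 h at 37 °C; CCF4 β-lactamase readout (405 nm ex, 460/530 nm em). EC50 and efficacy from Hill fits, normalized to 50 nM calcitriol (100%) and DMSO (0%).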
# [18] = qHTS assay for small molecule agonists of retinoid X receptor alpha signaling (AID 588544; calls by dose curve;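 for activation: 0% = DMSO basal wells and 100% = reference agonist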); settings: HEK293T RXRa-UAS-bla, beta-lactamase reporter, 18 h; 530 nm emission
# [19] = target: Retinoic acid receptor RXR-alpha (Homo sapiens) (UniProt P19793); experiment: as above
# Sequence of Retinoic acid receptor RXR-alpha (Homo sapiens) (P19793 whole entry, looked up): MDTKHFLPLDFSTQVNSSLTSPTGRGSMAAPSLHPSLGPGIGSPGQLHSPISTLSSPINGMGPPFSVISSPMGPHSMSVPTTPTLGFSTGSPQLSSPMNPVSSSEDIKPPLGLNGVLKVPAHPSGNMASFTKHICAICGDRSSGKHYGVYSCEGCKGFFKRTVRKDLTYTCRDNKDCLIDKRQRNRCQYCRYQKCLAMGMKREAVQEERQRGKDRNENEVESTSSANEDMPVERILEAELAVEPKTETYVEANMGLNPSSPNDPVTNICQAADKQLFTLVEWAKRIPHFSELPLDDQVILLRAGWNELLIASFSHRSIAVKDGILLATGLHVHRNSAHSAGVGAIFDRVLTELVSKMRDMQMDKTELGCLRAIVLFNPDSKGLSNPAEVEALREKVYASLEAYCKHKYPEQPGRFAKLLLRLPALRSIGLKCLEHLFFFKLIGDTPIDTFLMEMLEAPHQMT
# [20] = target: Thyroid hormone receptor beta (Homo sapiens) (UniProt P10828); experiment: qHTS assay for small molecule agonists of thyroid hormone receptor beta signaling (AID 588545; calls by dose curve;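 note: 0% = DMSO only and 100% = 10 nM T3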)
# Sequence of Thyroid hormone receptor beta (Homo sapiens) (P10828 whole entry, looked up): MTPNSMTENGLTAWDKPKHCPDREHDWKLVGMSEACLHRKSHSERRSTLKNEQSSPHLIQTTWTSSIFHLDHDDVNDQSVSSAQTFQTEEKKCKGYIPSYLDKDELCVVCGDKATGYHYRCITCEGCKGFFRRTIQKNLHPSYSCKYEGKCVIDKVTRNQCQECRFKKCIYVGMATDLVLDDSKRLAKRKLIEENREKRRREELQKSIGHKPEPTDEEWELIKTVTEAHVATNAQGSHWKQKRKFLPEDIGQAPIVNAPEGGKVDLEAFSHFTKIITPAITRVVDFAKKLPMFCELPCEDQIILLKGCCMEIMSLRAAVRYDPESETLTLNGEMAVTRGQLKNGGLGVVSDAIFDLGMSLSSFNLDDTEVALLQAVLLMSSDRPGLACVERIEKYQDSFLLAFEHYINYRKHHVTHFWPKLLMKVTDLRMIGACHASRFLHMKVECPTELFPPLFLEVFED
# Method in brief: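 Beta-lactamase reporter activity under TR response element control is measured in HEK 293 cells after 18 hrs compound exposure. Signal is ratiometric CCF4 fluorescence, 460/530 nm.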
# [21] = qHTS assay for small molecule antagonists of retinoid X receptor alpha signaling (AID 588546; active = well fitted inhibition curve with a large enough effect in the signal ratio, with a control signal flat, not every such curve was filed as active; the % refers to the signal ratio;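 note: cells stimulated with 9-cis-retinoic acid as agonist; % is set by controls: 0 for no effect and ±100 for the full control effect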); settings: HEK293T RXRa-UAS-bla, beta-lactamase ratio, antagonist mode; measured here: W530 green channel, cytotoxicity proxy
# Method in brief: (§3)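 Beta-lactamase reporter inhibition, read as CCF4 fluorescence ratio (ex 405, em 460/530 nm) after 2 h at RT. HEK293T UAS-bla cells, 2500/well, were stimulated with 9-cis-RA at 500 or 100 nM final alongside test compound for 18 h at 37 C.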
# [22] = target: Retinoic acid receptor RXR-alpha (Homo sapiens) (UniProt P19793); experiment: as above; settings: HEK293T RXRa-UAS-bla, beta-lactamase ratio, antagonist mode
# Method in brief: as §3
# [23] = target: Thyroid hormone receptor beta (Homo sapiens) (UniProt P10828); experiment: qHTS assay for small molecule antagonists of thyroid hormone receptor beta signaling (AID 588547; active = well fitted inhibition curve with a large enough effect in the signal ratio, with a control signal flat, not every such curve was filed as active; the % refers to the signal ratio); settings: TR-UAS-bla HEK293, beta-lactamase ratio, antagonist mode, 18 h
# Method in brief: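 TR-UAS-bla GripTite HEK293 cells in 2% charcoal/dextran FBS medium; compounds 0.59 nM to 92 uM with T3 at 0.4nM final, 18 h at 37 C. Beta-lactamase read by CCF4 fluorescence (460/530 nm); Hill fits gave IC50 and efficacy.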
# [24] = qHTS assay for small molecule agonists of the antioxidant response element (ARE) signaling pathway (AID 651741; active = well fitted activation curve with a large enough effect in the signal ratio; the % refers to the signal ratio; note: % of control where 0% means no effect)
# Method in brief: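 HepG2 ARE-bla cells plated at 2,000 cells/well and incubated 5 h at 37 C/5% CO2 received 23 nL compound in DMSO. After 16 h at 37 C, LiveBLAzer B/G FRET substrate was applied for 2 h at room temperature and fluorescence read.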
# [25] = qHTS assay for small molecule activators of the p53 signaling pathway (AID 651743; active = well fitted activation curve with a large enough effect in the signal ratio, not every such curve was filed as active; the % refers to the signal ratio; note: series mostly up to about 92 µM; % of control where 0% means no effect); settings: HCT-116 p53RE-bla, beta-lactamase FRET ratio, 16 h; stronger effect = higher value
# Method in brief: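 HCT-116 p53RE-bla, 4,000 cells/well; 5 h settle; cpd/DMSO 16 h, 37 C; LiveBLAzer B/G 2 h RT; fluorescence intensity.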
# [26] = qHTS assay for small molecule activators of the nuclear factor-kappa B (NF-kB) signaling pathway (AID 651749; active = well fitted activation curve with a large enough effect in the signal ratio; the % refers to the signal ratio; note: series mostly up to about 77 µM; % of control where 0% means no effect); settings: NF-kB-bla ME-180 cells, beta-lactamase FRET ratio, 16 h; stronger effect = higher value
# Method in brief: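 Incubation lasted 16 hr at 37C in 5% CO2 after 23 nL compound addition to ME-180 NF-kB-bla cells. Activation appears as beta-lactamase-mediated FRET loss.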
# [27] = qHTS assay for environmental chemicals that activate the Aryl hydrocarbon Receptor (AhR) signaling pathway (AID 651777); settings: 1A2-DRE human hepatoma cells, luciferase, 24 h; stronger effect = higher value; note: % of control where 0% means no effect; nearly all actives have a fitted effect of over 15% in size
# Method in brief: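 Reporter gene assay: hepatoma cells with DRE/CYP1A2-luciferase, 24 hr compound incubation at 37 C, 5% CO2, luminescence after One-Glo (30 min, RT).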
# [28] = target: Peroxisome proliferator-activated receptor alpha (Homo sapiens) (UniProt Q07869); experiment: qHTS assay for small molecule agonists of the peroxisome proliferator-activated receptor alpha (PPARalpha) signaling pathway (AID 651778); settings: PathHunter PPARalpha complementation, chemiluminescence, 6 h; stronger effect = higher value; note: % of control where 0% means no effect
# Method in brief: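 Enzyme-fragment complementation assay in which ligand-bound PPARalpha translocates and forms an active enzyme that generates chemiluminescence. Cells were plated overnight, exposed to compound for 6 hr at 37 C, and then given detection reagent for 60 min at room temperature.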
# [29] = qHTS assay for small molecule agonists of the antioxidant response element (ARE) signaling pathway measured by Nrf2-dependant transcriptional activity (AID 720636; active = well fitted curve in the direction sought with a large enough effect in the repeat runs; an effect the other way counts as inactive or inconclusive;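 note: HepG2 cells with an ARE-driven luciferase reporter; % of control where 0% means no effect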)
# Method in brief: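 Nrf2-dependent transcription is measured in ARE-luc HepG2 cells: compound is applied for 16 hr at 37 C after a 6 hr attachment period, and luciferase activity is quantified by luminescence using ONE-Glo.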
# [30] = qHTS assay for cell viability of HEK293 cells (AID 743288); settings: ATP luminescence (CellTiter-Glo), 18 h; max response: stronger effect = lower value; note: potency is the fitted concentration of half-maximal effect; nearly all actives have a fitted effect of over 50% in size
# Method in brief: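 Parental HEK293 cells were seeded at 2,000 cells/well, rested at least 5 h at 37 C, then exposed to compounds in DMSO for 18 h at 37 C. Viability was read as ATP-dependent luciferase luminescence after 30 min at room temperature.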
# [31] = qHTS assay for cell viability of the p53RE-bla HCT-116 cell line (AID 743292); note: potency is the fitted concentration of half-maximal effect; nearly all actives have a fitted effect of over 55% in size
# Method in brief: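 ATP-based luminescence, 16 h compound exposure at 37 C, p53RE-bla HCT-116 cells at 4,000/well.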
# [32] = Confirmatory screen NINDS Rhodamine qHTS for Zika virus inhibitors (AID 1347161); note: potency is the fitted concentration of half-maximal effect; nearly all actives have a fitted effect of over 60% in size
# Method in brief: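 Aprotinin served as in-plate control. Conditions: 25 nM linked NS2B-NS3, pH 8.0 Tris buffer, titrated compounds, 15 min preincubation and 15 min reaction with 1.5 microM Rhod110 substrate at room temperature.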
# [33] = tested on: Zika virus NS2B-NS3 protease (linked construct); experiment: 384 well plate NINDS Rhodamine confirmatory qHTS for Zika virus inhibitors (AID 1347164);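 note: fluorescence from protease cleavage of Ac-LKRR-rhodamine 110 substrate; potency is the fitted concentration of half-maximal effect; nearly all actives have a fitted effect of over 65% in size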
# Method in brief: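 Linked protease at a final 5 nM, 30 nM or 60 nM was preincubated ~15 min with compounds, then given 10 microM Ac-LKRR-Rhodamine 110. Fluorescence (ex 485/em 538 nm) after 25 min in the dark at room temperature.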
# [34] = target: Nuclear receptor subfamily 1 group I member 2 (Rattus norvegicus) (UniProt Q9R1A7); experiment: qHTS assay for small molecule activators of the rat pregnane X receptor (rPXR) signaling pathway (AID 651751; call rule not given here; note: 0% is about no effect); settings: rPXR reporter cells, luciferase (One-Glo), 24 h
# [35] = qHTS assay for small molecule activators of the human pregnane X receptor (PXR) signaling pathway (AID 720659; call rule not given here; note: 0% is about no effect)
smiles,measurement,setting,value
N#C/C(=C\c1ccc(-c2ccc(Cl)c(C(=O)O)c2)o1)c1nc2ccccc2[nH]1,Potency,[1],112 µM (active)
same,Potency,Furin (Homo sapiens),inactive
same,Potency,[2],25.1 µM (active)
same,Potency,[3],inactive
same,Potency,[4],126 µM (active)
same,Potency,[5],inactive
same,Potency,[6],inactive
same,outcome,[7],inactive
same,"activity change, negative = inhibition",[8],-25.6% [at 12.7 µM] (inactive)
same,outcome,[9],inactive
same,Potency,[10],79.4 µM (active)
CCN(Cc1cccc(S(=O)(=O)O)c1)c1ccc(C(=C2C=CC(=[N+](CC)Cc3cccc(S(=O)(=O)O)c3)C=C2)c2ccccc2S(=O)(=O)[O-])cc1,Potency,[11],inactive
same,outcome,[12],inactive
same,outcome,[13],inactive
same,max response,[14],-15.8%
same,outcome,[15],inactive
same,Potency,[16],inactive
same,outcome,[17],inactive
same,max response,[18],-7.12%
same,outcome,[19],inactive
same,outcome,[20],inactive
same,max response,[21],-12.5%
same,max response,[22],8.56% (inactive)
same,activity change % (negative = inhibition),[23],-4.53% (inactive)
same,Potency,[24],inactive
same,activation,[25],1.38% (inactive)
same,activation,[26],1.84% (inactive)
same,activation,[27],-6.97% (inactive)
same,max response,[28],-9.68% (inactive)
same,outcome,[29],inactive
same,Potency,[30],35.5 µM (active)
same,Potency,[31],31.6 µM (active)
same,Potency,Furin (Homo sapiens),inactive
same,Potency,[2],3.55 µM (active)
same,Potency,[3],inactive
same,Potency,[32],3.55 µM (active)
same,Potency,[4],200 µM (active)
same,Potency,[33],14.1 µM (active)
same,max response,[34],-11% (inactive)
same,outcome,[35],inactive

# — PubChem BioAssay (NCATS)
